From PubChem BioAssay
ssDAF-12 act = S. stercoralis DAF-12 nuclear receptor activators, primary screen, cell-based, luminescence, HEK293, GRIP1 co-expression, lit1-tk-luc; Nuclear hormone receptor DAF-12 (Strongyloides stercoralis); HEK293 ssDAF-12/GRIP1 lit1-tk-luc reporter; % of 3 µM dafachronic acid response; activation, % at 6.8 µM; 1% of 370,000 active; AID 652126, 2013;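 active means activation above the mean over all tested compounds plus 3 SD, cut at about 0.9% in these data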
hcDAF12 agonist = H. contortus DAF-12 nuclear receptor activators, primary screen, cell-based, luminescence, HEK293, lit1-tk-luc reporter. HEK293 hcDAF-12 lit1-tk-luc reporter; 0% DMSO, 100% Δ7-dafachronic acid. activation, % at 6.8 µM. 1.4% of 370,000 active. AID 652067, 2013;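 active means activation above the mean of all tested compounds plus 3 SD, cut at about 5.5% in these data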
Wee1 degr inh = Wee1 degradation inhibitors, primary screen, cell-based, HeLa, Wee1K328M-luciferase, luminescence | Wee1-like protein kinase (Homo sapiens), P30291 | 1.2% of 220,000 active | reporter increase, % at 5 µM | HeLa Luc-Wee1K328M stability; 100% = proteasome inhibitor MG132 effect;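 active means activation above the mean of all tested compounds plus 3 SD, set per screening run, cut at about 8.8% in these data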;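 further: cells exposed to compound for 20 h before luminescence read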
Target sequence (P30291 whole entry K328M): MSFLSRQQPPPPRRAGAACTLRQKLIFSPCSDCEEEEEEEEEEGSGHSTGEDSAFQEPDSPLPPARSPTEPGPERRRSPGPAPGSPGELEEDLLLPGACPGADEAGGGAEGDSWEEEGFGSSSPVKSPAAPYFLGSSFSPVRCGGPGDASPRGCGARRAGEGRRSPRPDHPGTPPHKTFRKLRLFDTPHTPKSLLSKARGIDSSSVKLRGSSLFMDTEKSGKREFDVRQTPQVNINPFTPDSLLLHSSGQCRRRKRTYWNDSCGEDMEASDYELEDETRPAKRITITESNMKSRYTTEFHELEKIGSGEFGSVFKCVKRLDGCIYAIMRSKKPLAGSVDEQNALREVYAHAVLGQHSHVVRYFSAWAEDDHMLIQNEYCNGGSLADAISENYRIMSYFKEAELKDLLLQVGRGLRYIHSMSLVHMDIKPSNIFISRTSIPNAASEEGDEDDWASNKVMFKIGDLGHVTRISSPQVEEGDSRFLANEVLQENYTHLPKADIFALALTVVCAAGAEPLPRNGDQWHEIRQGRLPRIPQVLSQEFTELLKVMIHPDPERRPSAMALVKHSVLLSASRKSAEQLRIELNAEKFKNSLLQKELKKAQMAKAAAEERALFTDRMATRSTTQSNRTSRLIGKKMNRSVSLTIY
DAX1 inh-1 = DAX1 (NR0B1) inhibitors, primary screen, cell-based, HEK293, Gal4-DAX1, luciferase luminescence | 0.99% of 340,000 active | AID 504766, 2011 | Nuclear receptor subfamily 0 group B member 1 (Homo sapiens), P51843 | HEK293 Gal4-DAX1 luciferase reporter | inhibition, % at 6.75 µM;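 active means inhibition above the mean over all tested compounds plus 3 SD, cut at about 4.2% in these data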;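 further: inhibition shows as a rise in luminescence from relieved DAX1 repression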
DAX1 inh-2 = DAX1 (NR0B1) inhibitors on StAR promoter, primary screen, cell-based, luminescence, SF-1 (NR5A1), full-length DAX-1 | inhibition, % at 6.8 µM | AID 652010, 2013 | HEK293T StAR-luciferase reporter, SF-1/DAX-1 repression relief | 1.1% of 370,000 active;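 active means inhibition above the mean over all tested compounds plus 3 SD, cut at about 3.6% in these data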;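 further: higher inhibition means more luminescence from relief of DAX-1 repression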
hgDAF12 agonist = H. glycines DAF-12 receptor agonists, primary screen, cell-based, luminescence, HEK293, GAL4 fusion, UAS-luciferase | HEK293 GAL4-hgDAF12 UAS-luciferase reporter, agonist luminescence; normalized to butyrate control | activation, % at 6.8 µM | 1.8% of 370,000 active;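 active means activation above a cutoff set at the mean of all screened compounds plus 3 SD, cut at about 10% in these data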
Of the large screens only hits and unclear results are named; the others gave an inactive call. The list is not random: actives were taken first. Their share in the collection is about 4.6%.

COc1ccc(Cl)cc1NC(=O)COC(=O)Cc1cc(OC)c(OC)c(OC)c1	ssDAF-12 act 2.8 (no result: Wee1 degr inh)
C[C@@H]1CN([C@@H](C)CO)C(=O)CCCn2cc(nn2)CO[C@H]1CN(C)C(=O)Nc1ccc(N2CCN(C)CC2)cc1	none (no result: Wee1 degr inh, DAX1 inh-1)
CC(=O)Nc1cccc(-c2ccnc3c2CC(C)(C(=O)Nc2cccc(Oc4ccccc4)c2)O3)c1 (centres undefined)	none (no result: Wee1 degr inh, DAX1 inh-1)
c1ccc(Cn2c(SCc3nc4ccccc4s3)nnc2-c2ccco2)cc1	none
O=C(Cc1ccc([N+](=O)[O-])cc1)N1CCc2ccccc2C1	none
COc1cc(Cl)ccc1OCc1cc(C(=O)N(C)CC2CCCCO2)no1 (centres undefined)	hgDAF12 agonist 12 (no result: Wee1 degr inh)
Cc1c(NS(=O)(=O)c2cccc(C(=O)Nc3cccc(F)c3)c2)c(=O)n(-c2ccccc2)n1C	none (no result: Wee1 degr inh)
COc1ccccc1C1CC(c2ccccc2)=NN1S(=O)(=O)c1ccccc1 (centres undefined)	hgDAF12 agonist 11
CCOC(=O)c1c(CSC(=N)N)n(-c2ccccc2)c2cc(Br)c(OC(C)=O)cc12	DAX1 inh-1 4.3
c1ccc(OCc2nnc3sc(-c4cccs4)nn23)cc1	none
Cc1ccc(-c2csc3ncnc(NCCC(=O)O)c23)cc1C	none (no result: Wee1 degr inh)
Cc1cc(-c2ccccc2)c(C#N)c(SCC(N)=O)n1	Wee1 degr inh 9.7
Cc1c(C(=O)Nc2nnc(C3CC3)s2)oc2ccccc12	hcDAF12 agonist 6.4, hgDAF12 agonist 11 (no result: Wee1 degr inh)
Cc1ncc(C(O)c2ccccc2)n1Cc1ccccc1 (centres undefined)	none (no result: Wee1 degr inh)
CC(CCCN1CCCC1)Nc1ccnc2cc(Cl)ccc12 (centres undefined)	DAX1 inh-1 7.0 (no result: Wee1 degr inh)
CNC(=S)N(CCc1ccc(OC)c(OC)c1)C1CC(=O)N(c2ccccc2)C1=O (centres undefined)	DAX1 inh-1 5.0 (no result: ssDAF-12 act, hcDAF12 agonist, DAX1 inh-2, hgDAF12 agonist)
Cc1cccc(C)c1NC(=O)CN1C(=O)C2CC=CCC2C1=O (centres undefined)	none (no result: Wee1 degr inh)
CC(=O)Nc1ccc(S(=O)(=O)NCc2cccnc2)cc1	hcDAF12 agonist 6.0
COc1cccc(C2c3[nH]c4ccccc4c3C[C@H]3C(=O)N(c4ccccc4C(=O)NCCCN4CCOCC4)C(=O)N23)c1 (some centres undefined)	hcDAF12 agonist 5.7 (no result: Wee1 degr inh)
Cc1cc(C)nc(Oc2ccc(Br)cc2Br)n1	Wee1 degr inh 9.1
COC(=O)c1sc(NC(=O)c2ccoc2C)nc1C	none
O=C(Oc1nsnc1N1CCCCC1)N1CCOCC1	Wee1 degr inh 8.9
S=c1nc(NCc2cccc(Cl)c2)c2ccccc2[nH]1	none (no result: Wee1 degr inh)
Cc1cccc(NC(=O)C(C)SCc2nc3sc4c(c3c(=O)[nH]2)CCCC4)n1 (centres undefined)	ssDAF-12 act 1.3 (no result: Wee1 degr inh)
Cc1ccc(-c2noc(C3CCCN(C(=O)c4ccccc4Br)C3)n2)o1 (centres undefined)	ssDAF-12 act 1.7 (no result: Wee1 degr inh)
O=C(CSc1nnc(-c2cnccn2)n1-c1ccccc1)c1ccccc1Br	none (no result: Wee1 degr inh, DAX1 inh-1)
CN1[C@@H](COCc2ccccc2)C=CS1(=O)=O	none (no result: Wee1 degr inh, DAX1 inh-1)
COc1ccccc1NC(=S)NNC(=O)c1ccccc1	hgDAF12 agonist 10.7
Cc1cccc2c(=O)n(C(=O)c3ccccc3)c(N)nc12	none (no result: Wee1 degr inh)
COc1ccc2[nH]cc(C(C)c3c[nH]c4ccccc34)c2c1 (centres undefined)	none (no result: Wee1 degr inh, DAX1 inh-1)
CCN(CC(=O)Nc1ccc(OC)cc1)CC(=O)Nc1sc2c(c1C(=O)OC)CCCC2	none (no result: Wee1 degr inh)
COc1ccc(NC(=O)C(c2ccc(C#N)cc2)n2c(=O)c(-c3ccco3)nc3ccccc32)cc1 (centres undefined)	none (no result: Wee1 degr inh, DAX1 inh-1)
C=CCC(=O)N1CCC(n2nccc2NC(=O)c2ccc3c(c2)OCO3)CC1	none (no result: Wee1 degr inh)
Cc1ccc(-c2ccc(CCC(=O)O)o2)cc1	ssDAF-12 act 2.6
CC(C)C[C@H]1COc2cccc(F)c2S(=O)(=O)N1Cc1cn(Cc2ccc(F)cc2)nn1	none (no result: Wee1 degr inh, DAX1 inh-1)
Cc1ccc(N=C2SC(C(=O)Nc3ccc(OC(F)(F)F)cc3)C(N)=C2C(=O)Nc2c(C)cc(C)cc2C)cc1 (centres undefined)	Wee1 degr inh 11
COc1ccc(NC(=O)COC(=O)CC2CCCCC2)cc1	none (no result: Wee1 degr inh)
OCC1OC(n2ccc3c(SCc4ccccc4)ncnc32)C(O)C1O (centres undefined)	hgDAF12 agonist 13 (no result: Wee1 degr inh)
CCOC(=O)CNC(=O)/C=C/c1ccc2c(c1)OCO2	ssDAF-12 act 0.9
CCC(=O)Nc1cccc(-c2nnc(SCC(=O)c3ccccc3)n2C)c1	none
N#CCC(=O)Nc1ccc(C(=O)NNC(=O)CCN2CCN(c3ccccc3)CC2)cc1	none (no result: Wee1 degr inh)
Cc1nc2c(-c3ccc(F)cc3)cnn2c2c1CCC2	hcDAF12 agonist 5.7
Cc1nc2c3ccccc3n(CCN3CCCCC3)c2s1	none (no result: ssDAF-12 act, hcDAF12 agonist, DAX1 inh-1, DAX1 inh-2, hgDAF12 agonist)
CC(C)CNC(=S)NC(=O)c1ccc(F)cc1	Wee1 degr inh 9.1
COc1ccc(S[C@]2(C(=O)N(C)C)CC(=O)N(c3ccccc3)[C@@H]2c2ccc(OC)cc2)cc1	hgDAF12 agonist 12 (no result: Wee1 degr inh, DAX1 inh-1)
COc1cc(CNCc2ccc(C)cc2)cc(OC)c1OC	none (no result: Wee1 degr inh)
O=C(Nc1ccccc1F)c1ccc(OCc2ccccc2)cc1	hgDAF12 agonist 11
O=C(NC1=NCCS1)c1cc(-c2ccc(-c3ccccc3)cc2)nc2ccccc12	ssDAF-12 act 0.9
CCS(=O)(=O)N1CCC2(CC1)OCCN2S(=O)(=O)c1ccccc1	none (no result: Wee1 degr inh)
Cc1ccc(Nc2c(-c3ccccn3)nc3cc(C)ccn23)cc1	none
Cc1ccc2nc(NC(=O)c3ccc(N4C(=O)CCC4=O)cc3)sc2c1	hcDAF12 agonist 5.9
C=C(C)CSc1nc2nc(C)c(Br)cc2[nH]1	DAX1 inh-1 6.0
Cc1cc(NC(=O)CSc2nnc(C)n2-c2ccccc2C)no1	DAX1 inh-1 4.2
CN1CCN(/N=C/c2ccc(OCc3ccccc3)cc2)CC1	DAX1 inh-1 6.0
COC(=O)C1CN(Cc2cn(CCOC(C)=O)nn2)CCS(=O)(=O)N1Cc1ccc(OC)cc1 (centres undefined)	none (no result: Wee1 degr inh, DAX1 inh-1)
Cc1ccc(CNC(=O)CSCc2ccccc2F)cc1	hgDAF12 agonist 12.9
Cc1ccc(NC(=O)Cc2ccccc2)cc1S(=O)(=O)N1CCOCC1	none (no result: Wee1 degr inh)
COc1ccc(/C=N/NC(=O)c2ccc3c(c2)OCO3)cc1	none (no result: Wee1 degr inh)
